Experimental data from the supplement of paper PMC10849652.
Of roughly 7,900 targets only a part is listed; those with a hit were picked by preference. About 0.6% of all pairs of compound and target were hits. Values without a mark were called inactive.

Legend:
Test in all cases: log2 fold change, soluble protein after heating vs DMSO (PISA); higher = thermal stabilisation; K562 cells, 10 uM, 30 min; active = over 0.2 and 3.5 SD of the protein, either way, in both replicates (recomputed)
[1] = compound: CC1=C(C=C(C=C1)NC(=O)C2=CC(=CC=C2)N(C)C)NC(=O)C3=CC=C(C=C3)O
Outline: (§1)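 K562 cells (2×10^6 cells/mL) were treated with 10 μM compound for 30 min, and aliquots were heated for 3 min over 48°C-58°C. Pooled aliquots were extracted in PBS with 0.5% NP-40 at 4°C, and the supernatant after 21,000xg for 90 min was measured by TMTpro 16plex LC-MS/MS with channel sums equalised. Reported thermal stability, relative to control samples and from duplicates, is a log2 fold change.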

[2] = compound: CC1=CC=C(C=C1)SC2=C3C=C(SC3=CN=C2)C(=O)N
Outline: as §1

[3] = compound: CC1=NC(=CC=C1)C2=C(N=C(N2)C(C)(C)C)C3=CC4=NC=CN=C4C=C3
Outline: as §1

[4] = compound: CCCS(=O)(=O)Nc1ccc(F)c(C(=O)c2c[nH]c3ncc(Cl)cc23)c1F
Outline: as §1

givinostat = compound: CCN(CC)Cc1ccc2cc(COC(=O)Nc3ccc(C(=O)NO)cc3)ccc2c1 [givinostat]
Outline: as §1

[5] = compound: CC[C@@H]1C(=O)N(C)c2cnc(Nc3ccc(C(=O)NC4CCN(C)CC4)cc3OC)nc2N1C1CCCC1
Outline: as §1

volasertib = compound: CC[C@@H]1C(=O)N(C)c2cnc(Nc3ccc(C(=O)N[C@H]4CC[C@H](N5CCN(CC6CC6)CC5)CC4)cc3OC)nc2N1C(C)C [volasertib]
Outline: as §1

[6] = compound: CCn1c(C(=O)N(C2CC2)C2CC2)cc2c3c(ncn3C)c(Nc3cc(C)n(C)n3)nc21
Outline: as §1

[7] = compound: CCn1cc(-c2ccnc3[nH]c(-c4cccc(CN(C)C)c4)cc23)c(-c2ccc(NC(=O)N(C)C)cc2)n1
Outline: as §1

[8] = compound: CN1CCC(CNc2ccc3ncc(-c4cccc(OC(F)(F)F)c4)n3n2)CC1
Outline: as §1

vemurafenib = compound: CCCS(=O)(=O)Nc1ccc(F)c(C(=O)c2c[nH]c3ncc(-c4ccc(Cl)cc4)cc23)c1F [vemurafenib]
Outline: as §1

[9] = compound: CCCc1cc(C)[nH]c(=O)c1CNC(=O)c1cc(-c2ccnc(N3CCN(C)CC3)c2)cc2c1cnn2C(C)C
Outline: as §1

barasertib = compound: CCN(CCCOc1ccc2c(Nc3cc(CC(=O)Nc4cccc(F)c4)[nH]n3)ncnc2c1)CCOP(=O)(O)O [barasertib]
Outline: as §1

[10] = compound: CN(C)CC(=O)Nc1ccc2[nH]c(=O)c3ccccc3c2c1
Outline: as §1

rosiglitazone = compound: CN(CCOC1=CC=C(C=C1)C[C@H]2C(=O)NC(=O)S2)C3=CC=CC=N3 (racemic) [rosiglitazone]
Outline: as §1

[11] = compound: CC1=C(C=C(C=C1)NC(=O)C2=CC(=CC=C2)C(C)(C)C#N)NC3=CC4=C(C=C3)N=CN(C4=O)C
Outline: as §1

Nexturastat A = compound: CCCCN(Cc1ccc(C(=O)NO)cc1)C(=O)Nc1ccccc1 [Nexturastat A]
Outline: as §1

epoxomicin = compound: CC[C@H](C)[C@@H](C(=O)N[C@@H]([C@@H](C)O)C(=O)N[C@@H](CC(C)C)C(=O)[C@]1(CO1)C)NC(=O)[C@H]([C@@H](C)CC)N(C)C(=O)C [epoxomicin]
Outline: as §1

[12] = compound: CN1C2=C(C3=C1C(=O)N(N=C3)CC4=CC(=CC=C4)N)SC(=C2)S(=O)C
Outline: as §1

[13] = compound: CC[C@H](C)N1C=C(C2=C(C=C(C=C21)C3=CN=C(C=C3)N4CCNCC4)C(=O)NCC5=C(C=C(NC5=O)C)C)C
Outline: as §1

## PTEN isoform 2 (UniProt P60484)
[1]
  log2 fold change: -0.035
[2]
  log2 fold change: 0.13
[3]
  log2 fold change: 0.064
[4]
  log2 fold change: -0.016
givinostat
  log2 fold change: -0.086
[5]
  log2 fold change: 0.024
volasertib
  log2 fold change: 0.05
[6]
  log2 fold change: -0.071
[7]
  log2 fold change: -0.016
[8]
  log2 fold change: -0.098

## PCF11 (UniProt O94913)
[1]
  log2 fold change: 0.045
[2]
  log2 fold change: 0.019
[3]
  log2 fold change: -0.018
vemurafenib
  log2 fold change: -0.058
[4]
  log2 fold change: 0.006
[9]
  log2 fold change: -0.3
barasertib
  log2 fold change: -0.168
[5]
  log2 fold change: -0.014
volasertib
  log2 fold change: -0.114
[7]
  log2 fold change: 0.038
[10]
  log2 fold change: -0.078
rosiglitazone
  log2 fold change: 0.314
[8]
  log2 fold change: -0.03

## PSMC3 (UniProt E9PLG2)
[11]
  log2 fold change: -0.381
[3]
  log2 fold change: -0.217
Nexturastat A
  log2 fold change: 0.04
vemurafenib
  log2 fold change: -0.157
[9]
  log2 fold change: -0.08
barasertib
  log2 fold change: 0.02
epoxomicin
  log2 fold change: -0.273
[10]
  log2 fold change: -0.238
rosiglitazone
  log2 fold change: 0.043
[12]
  log2 fold change: 0.046

## PMS2CL (UniProt Q68D20)
Chain of UniProt Q68D20 (Q68D20 whole entry, looked up): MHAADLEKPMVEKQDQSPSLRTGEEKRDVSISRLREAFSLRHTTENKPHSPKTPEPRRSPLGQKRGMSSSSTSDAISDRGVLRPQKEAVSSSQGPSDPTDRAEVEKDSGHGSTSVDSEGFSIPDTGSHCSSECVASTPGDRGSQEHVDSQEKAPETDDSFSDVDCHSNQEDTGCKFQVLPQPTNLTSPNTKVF
[1]
  log2 fold change: 0.089
Nexturastat A
  log2 fold change: -0.109
[9]
  log2 fold change: 0.129
[13]
  log2 fold change: -0.126
epoxomicin
  log2 fold change: 0.126

## PDE4A (UniProt P27815)
Chain of UniProt P27815 (P27815 whole entry, looked up): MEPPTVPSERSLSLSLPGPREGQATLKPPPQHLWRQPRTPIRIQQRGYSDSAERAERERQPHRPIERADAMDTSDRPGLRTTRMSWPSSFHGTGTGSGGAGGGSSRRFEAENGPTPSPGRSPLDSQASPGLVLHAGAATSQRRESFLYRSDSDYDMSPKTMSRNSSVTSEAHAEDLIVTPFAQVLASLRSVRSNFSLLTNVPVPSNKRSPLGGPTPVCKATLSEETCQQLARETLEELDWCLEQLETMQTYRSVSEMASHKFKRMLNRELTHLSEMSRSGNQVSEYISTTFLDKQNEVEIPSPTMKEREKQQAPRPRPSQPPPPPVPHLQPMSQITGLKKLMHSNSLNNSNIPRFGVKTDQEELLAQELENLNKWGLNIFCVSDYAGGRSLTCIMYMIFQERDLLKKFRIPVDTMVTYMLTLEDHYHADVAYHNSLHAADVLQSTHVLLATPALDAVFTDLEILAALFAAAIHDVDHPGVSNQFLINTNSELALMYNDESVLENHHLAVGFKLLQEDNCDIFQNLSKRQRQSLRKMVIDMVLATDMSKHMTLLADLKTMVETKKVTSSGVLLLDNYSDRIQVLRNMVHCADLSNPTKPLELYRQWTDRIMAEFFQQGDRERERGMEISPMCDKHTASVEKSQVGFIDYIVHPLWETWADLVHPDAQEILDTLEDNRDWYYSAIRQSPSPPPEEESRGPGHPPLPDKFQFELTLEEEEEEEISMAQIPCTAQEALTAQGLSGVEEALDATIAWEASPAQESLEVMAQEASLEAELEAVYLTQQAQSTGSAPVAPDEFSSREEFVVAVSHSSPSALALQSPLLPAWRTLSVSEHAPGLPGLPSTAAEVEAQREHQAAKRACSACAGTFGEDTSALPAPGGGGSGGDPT
[1]
  log2 fold change: -0.028
[2]
  log2 fold change: -0.047
[3]
  log2 fold change: 0.062
Nexturastat A
  log2 fold change: 0.061
vemurafenib
  log2 fold change: 0.006
[4]
  log2 fold change: 0.024
givinostat
  log2 fold change: 0.015
barasertib
  log2 fold change: 0.049
volasertib
  log2 fold change: -0.331
epoxomicin
  log2 fold change: -0.124
[6]
  log2 fold change: 0.099
[10]
  log2 fold change: 0.082
rosiglitazone
  log2 fold change: 0.078

## PIM1 isoform 2 (UniProt P11309)
Chain of UniProt P11309 (P11309 whole entry, looked up): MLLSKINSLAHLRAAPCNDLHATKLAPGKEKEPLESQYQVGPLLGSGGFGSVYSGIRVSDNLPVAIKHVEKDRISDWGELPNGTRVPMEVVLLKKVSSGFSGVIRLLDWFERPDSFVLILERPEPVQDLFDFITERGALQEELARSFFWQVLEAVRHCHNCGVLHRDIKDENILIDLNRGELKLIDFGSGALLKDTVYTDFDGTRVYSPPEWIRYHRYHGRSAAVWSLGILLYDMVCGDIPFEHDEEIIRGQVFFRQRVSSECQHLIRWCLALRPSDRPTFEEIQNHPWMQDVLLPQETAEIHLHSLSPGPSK
[9]
  log2 fold change: -0.566
[7]
  log2 fold change: -0.068
[8]
  log2 fold change: 2.26 (active)

## PTP4A3 (UniProt O75365)
Chain of UniProt O75365 (O75365 whole entry, looked up): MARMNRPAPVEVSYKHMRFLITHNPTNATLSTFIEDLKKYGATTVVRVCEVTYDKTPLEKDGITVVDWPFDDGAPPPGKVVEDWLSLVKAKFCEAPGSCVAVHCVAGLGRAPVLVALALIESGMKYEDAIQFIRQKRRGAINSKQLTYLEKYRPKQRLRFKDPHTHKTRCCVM
vemurafenib
  log2 fold change: 0.207
barasertib
  log2 fold change: -0.01
[10]
  log2 fold change: 0.205
rosiglitazone
  log2 fold change: 0.045

## PCNX1 (UniProt Q96RV3)
[2]
  log2 fold change: -0.373
Nexturastat A
  log2 fold change: 0.106
vemurafenib
  log2 fold change: 0.025
[4]
  log2 fold change: -0.58 (active)
[9]
  log2 fold change: -0.035
barasertib
  log2 fold change: 0.026
[5]
  log2 fold change: 0.331
volasertib
  log2 fold change: 0.132
[13]
  log2 fold change: -0.004
epoxomicin
  log2 fold change: -0.017
[10]
  log2 fold change: -0.064
rosiglitazone
  log2 fold change: 0.028

## POLR2M (UniProt Q6EEV4)
Chain of UniProt Q6EEV4 (Q6EEV4 whole entry, looked up): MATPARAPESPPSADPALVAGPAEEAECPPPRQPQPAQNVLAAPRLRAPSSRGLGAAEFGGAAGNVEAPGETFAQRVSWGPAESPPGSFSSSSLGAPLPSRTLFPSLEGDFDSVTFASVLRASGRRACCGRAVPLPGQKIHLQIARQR
[11]
  log2 fold change: 0.091
[2]
  log2 fold change: -0.062
[3]
  log2 fold change: 0.046
Nexturastat A
  log2 fold change: -0.403
vemurafenib
  log2 fold change: 0.017
[4]
  log2 fold change: -0.066
[9]
  log2 fold change: -0.073
givinostat
  log2 fold change: -0.105
barasertib
  log2 fold change: -0.055
[5]
  log2 fold change: 0.13
volasertib
  log2 fold change: 0.009
[13]
  log2 fold change: 0.002
epoxomicin
  log2 fold change: 0.154
[6]
  log2 fold change: 0.027
[10]
  log2 fold change: 0.091
rosiglitazone
  log2 fold change: 0.097
[12]
  log2 fold change: 0.105

## PSMC1 (UniProt G3V4X1)
[2]
  log2 fold change: -0.384
[4]
  log2 fold change: -0.154
givinostat
  log2 fold change: 0.095
volasertib
  log2 fold change: 0.141
[13]
  log2 fold change: -0.01
[6]
  log2 fold change: -0.135
[7]
  log2 fold change: 0.108
[8]
  log2 fold change: -0.282

## PSMA3 (UniProt G3V4X5)
[1]
  log2 fold change: -0.046
[2]
  log2 fold change: -0.117
[3]
  log2 fold change: 0.184
vemurafenib
  log2 fold change: -0.012
[4]
  log2 fold change: 0.013
barasertib
  log2 fold change: 0.103
volasertib
  log2 fold change: 0.139
[10]
  log2 fold change: 0.084
rosiglitazone
  log2 fold change: 0.122

## PIAS4 (UniProt Q8N2W9)
Chain of UniProt Q8N2W9 (Q8N2W9 whole entry, looked up): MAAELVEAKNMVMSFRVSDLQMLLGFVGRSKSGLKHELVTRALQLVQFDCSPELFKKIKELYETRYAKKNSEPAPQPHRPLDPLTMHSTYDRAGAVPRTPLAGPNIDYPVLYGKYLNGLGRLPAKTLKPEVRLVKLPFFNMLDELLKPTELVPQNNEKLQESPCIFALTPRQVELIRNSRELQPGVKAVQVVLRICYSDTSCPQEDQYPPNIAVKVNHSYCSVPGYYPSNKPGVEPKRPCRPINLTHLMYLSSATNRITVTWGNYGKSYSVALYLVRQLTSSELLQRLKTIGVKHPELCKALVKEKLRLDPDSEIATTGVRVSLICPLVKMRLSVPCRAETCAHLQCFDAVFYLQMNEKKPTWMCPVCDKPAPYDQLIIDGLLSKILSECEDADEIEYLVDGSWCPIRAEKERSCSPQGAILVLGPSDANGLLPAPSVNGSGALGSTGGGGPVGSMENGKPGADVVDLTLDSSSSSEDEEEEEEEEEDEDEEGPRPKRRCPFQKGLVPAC
[1]
  log2 fold change: -0.137
[2]
  log2 fold change: -0.101
[3]
  log2 fold change: 0.222
Nexturastat A
  log2 fold change: 0.353
[4]
  log2 fold change: 0.07
[9]
  log2 fold change: 1.31
volasertib
  log2 fold change: -0.406
epoxomicin
  log2 fold change: 0.11
[7]
  log2 fold change: -0.064
[12]
  log2 fold change: 0.173
[8]
  log2 fold change: 0.062

## PRKD2 (UniProt M0R346)
[11]
  log2 fold change: -0.011
Nexturastat A
  log2 fold change: 0.236
barasertib
  log2 fold change: -0.337
epoxomicin
  log2 fold change: -0.072
[7]
  log2 fold change: -0.025
rosiglitazone
  log2 fold change: -0.026
[8]
  log2 fold change: -0.14

## PCBP2 (UniProt F8VRH0)
[11]
  log2 fold change: 0.419
[2]
  log2 fold change: 0.019
[3]
  log2 fold change: 0.172
Nexturastat A
  log2 fold change: 0.136
vemurafenib
  log2 fold change: -0.235
[4]
  log2 fold change: 0.123
[9]
  log2 fold change: -0.199
givinostat
  log2 fold change: 0.04
barasertib
  log2 fold change: -0.201
[5]
  log2 fold change: -0.005
volasertib
  log2 fold change: -0.051
[13]
  log2 fold change: 0.165
epoxomicin
  log2 fold change: -0.252
[6]
  log2 fold change: 0.043
[7]
  log2 fold change: -0.201
[10]
  log2 fold change: 0.139
rosiglitazone
  log2 fold change: -0.042
[12]
  log2 fold change: -0.306
[8]
  log2 fold change: -0.149

## PPP1R12B isoform 6 (UniProt O60237)
Chain of UniProt O60237 (O60237 whole entry, looked up): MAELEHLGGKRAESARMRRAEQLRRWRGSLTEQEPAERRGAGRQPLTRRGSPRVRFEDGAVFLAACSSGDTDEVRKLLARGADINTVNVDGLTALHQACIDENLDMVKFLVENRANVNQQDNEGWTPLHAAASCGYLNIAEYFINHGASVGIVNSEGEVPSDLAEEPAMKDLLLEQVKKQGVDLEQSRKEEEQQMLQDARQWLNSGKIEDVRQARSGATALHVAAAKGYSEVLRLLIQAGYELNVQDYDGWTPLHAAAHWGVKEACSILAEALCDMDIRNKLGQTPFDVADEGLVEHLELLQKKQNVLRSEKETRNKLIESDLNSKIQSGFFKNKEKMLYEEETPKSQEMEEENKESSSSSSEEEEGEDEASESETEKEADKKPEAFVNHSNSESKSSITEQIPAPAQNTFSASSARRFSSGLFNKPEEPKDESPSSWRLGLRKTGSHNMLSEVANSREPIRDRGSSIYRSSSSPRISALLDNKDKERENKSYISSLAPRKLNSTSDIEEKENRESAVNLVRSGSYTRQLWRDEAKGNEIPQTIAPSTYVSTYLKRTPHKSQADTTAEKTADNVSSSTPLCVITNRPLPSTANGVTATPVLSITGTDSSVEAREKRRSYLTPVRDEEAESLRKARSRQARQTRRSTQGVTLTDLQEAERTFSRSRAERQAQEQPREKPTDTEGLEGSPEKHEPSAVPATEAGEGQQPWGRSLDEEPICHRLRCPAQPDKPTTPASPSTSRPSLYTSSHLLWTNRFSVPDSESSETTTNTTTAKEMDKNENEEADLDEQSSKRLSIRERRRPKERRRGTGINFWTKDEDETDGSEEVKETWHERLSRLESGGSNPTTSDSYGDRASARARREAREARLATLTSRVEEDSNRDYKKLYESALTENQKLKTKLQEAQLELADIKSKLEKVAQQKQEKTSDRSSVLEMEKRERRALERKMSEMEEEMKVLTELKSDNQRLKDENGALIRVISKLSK
givinostat
  log2 fold change: 0.252
barasertib
  log2 fold change: 0.108
[13]
  log2 fold change: 0.088
[6]
  log2 fold change: -0.11
rosiglitazone
  log2 fold change: 0.006

## PAN2 (UniProt Q504Q3)
Chain of UniProt Q504Q3 (Q504Q3 whole entry, looked up): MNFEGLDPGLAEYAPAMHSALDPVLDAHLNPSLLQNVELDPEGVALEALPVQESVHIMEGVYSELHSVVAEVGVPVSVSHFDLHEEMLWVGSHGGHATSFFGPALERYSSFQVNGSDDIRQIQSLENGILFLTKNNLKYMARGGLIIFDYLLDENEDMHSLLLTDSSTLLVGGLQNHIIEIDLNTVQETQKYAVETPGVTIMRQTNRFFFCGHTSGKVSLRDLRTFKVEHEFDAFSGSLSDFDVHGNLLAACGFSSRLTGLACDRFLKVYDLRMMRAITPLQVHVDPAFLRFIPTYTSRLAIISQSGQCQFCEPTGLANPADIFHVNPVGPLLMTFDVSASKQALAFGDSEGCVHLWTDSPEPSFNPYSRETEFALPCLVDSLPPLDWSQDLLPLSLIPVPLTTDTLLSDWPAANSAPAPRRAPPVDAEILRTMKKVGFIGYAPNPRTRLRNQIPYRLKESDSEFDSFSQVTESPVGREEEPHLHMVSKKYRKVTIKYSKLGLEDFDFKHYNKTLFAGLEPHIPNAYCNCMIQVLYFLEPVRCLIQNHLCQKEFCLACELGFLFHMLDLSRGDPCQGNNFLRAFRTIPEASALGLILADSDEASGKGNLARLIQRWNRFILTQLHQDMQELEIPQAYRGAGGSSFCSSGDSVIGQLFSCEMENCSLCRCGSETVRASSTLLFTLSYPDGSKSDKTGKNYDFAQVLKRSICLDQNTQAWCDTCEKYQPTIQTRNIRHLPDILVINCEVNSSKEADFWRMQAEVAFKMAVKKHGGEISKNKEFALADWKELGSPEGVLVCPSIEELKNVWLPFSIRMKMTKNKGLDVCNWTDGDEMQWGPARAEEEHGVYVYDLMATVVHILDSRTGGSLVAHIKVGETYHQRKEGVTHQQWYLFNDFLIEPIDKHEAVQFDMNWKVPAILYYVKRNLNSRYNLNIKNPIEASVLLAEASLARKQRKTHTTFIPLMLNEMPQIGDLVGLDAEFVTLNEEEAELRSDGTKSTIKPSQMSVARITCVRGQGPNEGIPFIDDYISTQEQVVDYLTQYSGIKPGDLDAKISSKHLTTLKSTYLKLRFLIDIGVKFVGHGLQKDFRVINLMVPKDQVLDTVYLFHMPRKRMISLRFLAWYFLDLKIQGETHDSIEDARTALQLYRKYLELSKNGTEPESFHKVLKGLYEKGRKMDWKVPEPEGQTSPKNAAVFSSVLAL
vemurafenib
  log2 fold change: -0.128
barasertib
  log2 fold change: 0.088
[5]
  log2 fold change: 0.101
[13]
  log2 fold change: 0.167
[10]
  log2 fold change: 0.006
rosiglitazone
  log2 fold change: 0.181
[12]
  log2 fold change: 0.143

## PUF60 isoform 2 (UniProt Q9UHX1)
Chain of UniProt Q9UHX1 (Q9UHX1 whole entry, looked up): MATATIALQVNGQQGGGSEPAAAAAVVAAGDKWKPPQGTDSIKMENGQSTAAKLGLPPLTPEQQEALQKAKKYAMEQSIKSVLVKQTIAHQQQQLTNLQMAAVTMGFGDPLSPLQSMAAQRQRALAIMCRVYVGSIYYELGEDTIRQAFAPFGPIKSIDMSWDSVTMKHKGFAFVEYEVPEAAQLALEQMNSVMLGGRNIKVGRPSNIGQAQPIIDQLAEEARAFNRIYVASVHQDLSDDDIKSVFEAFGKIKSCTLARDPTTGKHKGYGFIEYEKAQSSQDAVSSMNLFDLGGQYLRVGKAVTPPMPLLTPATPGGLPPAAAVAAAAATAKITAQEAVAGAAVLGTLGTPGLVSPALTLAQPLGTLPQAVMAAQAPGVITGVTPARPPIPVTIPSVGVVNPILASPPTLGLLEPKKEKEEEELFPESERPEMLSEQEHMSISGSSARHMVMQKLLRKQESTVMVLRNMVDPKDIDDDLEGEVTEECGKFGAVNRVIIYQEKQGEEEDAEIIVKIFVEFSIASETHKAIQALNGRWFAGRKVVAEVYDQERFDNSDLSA
[1]
  log2 fold change: 0.04
[2]
  log2 fold change: 0.199
vemurafenib
  log2 fold change: 0.135
[4]
  log2 fold change: 0.35
[9]
  log2 fold change: 0.123
barasertib
  log2 fold change: 0.095
volasertib
  log2 fold change: -0.372
[10]
  log2 fold change: 0.067
rosiglitazone
  log2 fold change: -0.011
[12]
  log2 fold change: -0.259
